E coli growth-1 – reduces bacterial viability in AddAB counter-screen; E. coli V3065 growth, OD600 absorbance, 18 h; inhibition, % at 11.9 µM; hit rate 0.27% among 330,000;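 active = inhibition above the campaign's mean inhibition across all tested compounds plus 3 SD, cut at about 9.9% in these data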;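 also: uninfected addAB+ strain grown without phage in ampicillin broth; 0% = DMSO wells and 100% = ciprofloxacin 0.95 µg/ml wells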
AI-2 QS mod – modulators of Vibrio harveyi AI-2 quorum sensing system; Vibrio harveyi JMH597 AI-2 luminescence/OD600 ratio, 9 h; stronger effect = lower value; strain lacks LuxN and CqsS sensors; 0 = neutral-control median; activity change, % at 7.5 µM; hit rate 0.4% among 300,000; in the data active = activity change below about -75%, passing the limit was not always enough; inconclusive = no clear call, values can overlap the other calls;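 also: luminescence divided by OD600 gain over 9 h not by final OD600 alone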
phage Ecoli inh – E. coli growth loss with phage present. growth absorbance. inhibition, % at 11.9 µM. hit rate 0.26% among 360,000. AID 651602; in the data active = inhibition above about 11%
AddAB inh – less growth of phage-infected E. coli with AddAB. E. coli expressing H. pylori AddAB, absorbance growth. inhibition, % at 11.9 µM. hit rate 0.29% among 330,000. AID 435030; in the data active = inhibition above about 12%;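 also: 0% = vehicle wells of infected cells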
E coli growth-2 – inhibitors of Escherichia coli growth; AID 1053175; OD600 absorbance (concentration not given with the values); hit rate 0.21% among 330,000; OD600, 23 h; stronger effect = lower value;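 active = OD600 absorbance below the run mean of sample wells minus 3.6 SD, in any replicate, cut at about 0.56 in these data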
Tat export inh – blocks Tat-dependent protein export in E. coli; hit rate 0.036% among 340,000; E. coli MC4100 TorA-mCherry Tat export, fluorescence; AID 488895; inhibition, % at 10 µM;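 active = mean replicate inhibition at least 50% and at least half of replicates individually reaching 50%; inconclusive = only one of the two criteria met; inactive = neither criterion met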;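 also: exported cargo escapes ClpAP degradation while cytoplasmic cargo is degraded and loses fluorescence; 0% = median of neutral control wells and 100% = median of NaSCN control wells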
JMH597 growth rt – retest: blocks Vibrio harveyi JMH597 growth; shares compounds with AI-2 QS mod; OD600 absorbance, 9 h; lacks LuxN and CqsS sensors; growth inhibition, % at 7.5 µM; hit rate 1% among 750;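 active = every replicate shows growth inhibition above 50%; inconclusive = at least half, but not all, replicates pass that cutoff; inactive = fewer than half of replicates pass it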
BB721 lum counter – retest counter-screen: BB721 constitutive quorum sensing luminescence decrease. shares compounds with AI-2 QS mod. Vibrio harveyi BB721 luminescence, 9 h. inhibition, % at 7.5 µM. hit rate 95% among 750;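 active = inhibition above about 80% in every replicate, not just on average, limit read from the data; inconclusive = at least half of replicates past the limit, but not all; inactive = fewer than half of replicates past the limit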
BB721 growth rt – retest: blocks Vibrio harveyi BB721 growth | shares compounds with AI-2 QS mod | OD600 absorbance, 9 h | growth inhibition, % at 7.5 µM | hit rate 3% among 750;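 active = every replicate shows growth inhibition above 50%; inconclusive = at least half but not all replicates above 50% inhibition; inactive = under half of replicates above 50% inhibition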
AI-2 QS JMH597 – Vibrio harveyi AI-2 signaling luminescence modulation – JMH597 strain, confirmation; inhibition, % at 7.5 µM; shares compounds with AI-2 QS mod; Vibrio harveyi JMH597 AI-2 quorum sensing luminescence, 9 h; luxN and CqsS knockout, AI-2 only; hit rate 97% among 750; AID 2736;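 active = every replicate shows more than 75% inhibition of signal versus neutral control wells; inconclusive = half to three quarters of replicates exceed 75% inhibition; inactive = fewer than half of replicates exceed 75% inhibition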
An asterisk follows results filed as active; ? = inconclusive; . = no result given. This is a sample that favours compounds with a hit; in the whole collection about 0.79% have one here.

SMILES | E coli growth-1 | AI-2 QS mod | phage Ecoli inh | AddAB inh | E coli growth-2 | Tat export inh | JMH597 growth rt | BB721 lum counter | BB721 growth rt | AI-2 QS JMH597
CC(C)Cc1ccc(S(=O)(=O)Nc2ccccn2)cc1 | 0.7 | -93.0* | 2.2 | 1.4 | 0.704 | 0.0 | 27.3 | 97.9* | -15.1 | 99.6*
COc1cccc(NC(=O)Cc2ccc3ccccc3c2)c1 | 2.6 | -84.3* | -0.4 | 1.8 | 0.662 | -1.6 | 22.0 | 88.8* | 14.1 | 92.2*
Cc1cc(NC(=O)c2cc(C)on2)no1 | -0.2 | 31.9 | 1.2 | -0.9 | 0.724 | -14.6 | . | . | . | .
Cc1nn(-c2cccc(C(F)(F)F)c2)c(Cl)c1C=NNc1cccc(C(=O)O)c1 | . | . | . | . | 0.7 | . | . | . | . | .
CS(=O)(=O)N1CCN(c2ccccc2NC(=O)c2ccc([N+](=O)[O-])o2)CC1 | 0.0 | 30.3 | 1.2 | 1.0 | 0.687 | -0.4 | . | . | . | .
CCOC1OC(C(=O)NC2CC2)=CC(c2coc3ccccc3c2=O)C1CCCO (configuration not stated) | . | . | . | . | 0.708 | . | . | . | . | .
COc1cccc(C(NC(C)=O)c2ccc3cccnc3c2O)c1 (configuration not stated) | 8.3 | . | 9.8 | 9.5 | . | -5.8 | . | . | . | .
CC(=O)NC(c1cc(Cl)c2cccnc2c1O)C1CC1 (configuration not stated) | 2.9 | . | 6.4 | -0.5 | 0.683 | -0.4 | . | . | . | .
N/C(=N\OC(=O)COc1ccc2ccccc2c1)c1cccnc1 | 0.3 | -90.3* | 4.7 | 5.0 | 0.626 | -4.4 | 34.1 | 98.2* | -8.6 | 98.8*
O=C1CC(SCCO)C(=O)N1c1ccc(Oc2ccccc2)cc1 (configuration not stated) | 1.2 | -83.0* | 1.1 | -1.8 | 0.678 | 1.2 | 5.5 | 90.9* | 13.3 | 91.8*
CC(=O)c1cccc(NC(=O)C2CC(c3ccc(F)cc3)=NO2)c1 (configuration not stated) | 0.5 | -90.5* | 2.8 | 2.3 | 0.673 | -1.0 | 25.5 | 96.9* | 19.1 | 98.5*
O=C1c2ccccc2C(=Cc2ccc3[nH]ccc3c2)N1c1ccccc1 | . | . | . | . | 0.709 | . | . | . | . | .
COc1ccccc1N1CCN(C(=O)c2cccc(N3C(=O)NC4CC3(C)Oc3c(OC)cccc34)c2)CC1 (configuration not stated) | 0.1 | -82.8* | -0.2 | 3.0 | 0.702 | -3.3 | -7.3 | -5.4 | -13.5 | 6.1
O=C(Nc1ccc2c(c1)OCO2)OCc1ccccc1 | -2.5 | -92.9* | . | 2.0 | 0.672 | 12.0 | -4.2 | 98.4* | 18.2 | 98.3*
Cc1ccc(C(=O)NC(=S)NNC(=O)c2ccccc2O)cc1 | 9.6 | 13.9 | 4.5 | 7.0 | 0.677 | -6.0 | . | . | . | .
COc1ccc(S(=O)(=O)Nc2ccc(-n3cccc3)cc2)cc1 | 1.5 | -95.8* | 1.7 | -1.3 | 0.706 | -9.3 | -0.5 | 94.1* | -50.0 | 99.4*
CC(=O)Nc1ccc(NC(=O)Cn2cc3c(n2)CCCC3)cc1 | 1.4 | 44.0 | 1.5 | -1.7 | 0.737 | -3.6 | . | . | . | .
CCCCn1nnc(NC(=O)c2ccc(-c3ccccc3[N+](=O)[O-])o2)n1 | -1.0 | 13.2 | 4.2 | 2.6 | 0.622 | 13.7 | . | . | . | .
NCCC(=O)NCCc1cnc[nH]1 | 0.9 | . | 1.9 | -0.8 | 0.678 | -7.4 | . | . | . | .
COc1cc(C=NNS(=O)(=O)c2ccc(C)c([N+](=O)[O-])c2)cc([N+](=O)[O-])c1O | . | . | . | . | 0.702 | . | . | . | . | .
CC(=NNC(=O)c1ccccc1O)C1C(=O)c2ccccc2C1=O | . | . | . | . | 0.669 | . | . | . | . | .
CC(C)c1ccc(OCC(=O)N2CCc3ccccc3C2)cc1 | 0.1 | ? | 0.4 | 1.8 | 0.711 | 12.0 | 12.1 | 84.9* | 12.0 | 90.0*
COc1cccc(C2CC=C(C(=O)O)C(c3ccccc3)N2S(=O)(=O)c2ccc(C)cc2)c1 (configuration not stated) | . | . | . | . | 0.685 | . | . | . | . | .
COc1ccc(N=C2SCC(c3ccccc3)=NN2C)cc1 | -0.8 | -87.5* | 5.6 | -2.3 | 0.686 | 5.7 | 50.8 | 89.9* | 145.6 | 94.7*
CC(C(O)c1ccccc1)N(C)C(=O)CN (configuration not stated) | . | . | . | . | 0.694 | . | . | . | . | .
SMILES | E coli growth-1 | AI-2 QS mod | phage Ecoli inh | AddAB inh | E coli growth-2 | Tat export inh | JMH597 growth rt | BB721 lum counter | BB721 growth rt | AI-2 QS JMH597
CC(C)CC1(C)NC(=O)N(CC(=O)Nc2ccc3c(c2)CCC3)C1=O (configuration not stated) | 2.2 | -85.1* | 3.6 | 5.2 | 0.698 | -1.6 | 2.1 | 90.2* | -10.8 | 93.7*
O=C(NCCCN1CCOCC1)C(=O)NN=Cc1ccc(F)cc1 | . | . | . | . | 0.71 | . | . | . | . | .
CN1CCN(C(c2ccccc2)c2ccccc2)CC1 | -1.9 | . | 4.2 | 0.1 | 0.683 | -10.2 | . | . | . | .
CC1(c2ccccc2)NC(=O)N(CC(=O)Nc2ccc3c(c2)OCO3)C1=O (configuration not stated) | 1.0 | -94.7* | 1.8 | 0.2 | 0.671 | -0.2 | -9.9 | 96.4* | -14.2 | 98.0*
COc1cc(NC(=O)CN2C(=O)NC(c3ccccc3)(c3ccccc3)C2=O)cc(OC)c1 | 2.8 | -89.1* | 0.5 | 4.0 | . | -2.7 | 36.3 | 22.0 | 14.1 | 43.6
COc1cccc(NC(=O)Cn2nnc(-c3ccccc3N)n2)c1 | -0.7 | -81.3* | 4.6 | 1.2 | 0.677 | 0.2 | 18.4 | 97.0* | 34.4 | 96.8*
CCOC(=S)NC(=NS(C)(=O)=O)c1ccccc1 | . | . | . | . | 0.659 | . | . | . | . | .
CCOc1ccc(N(CC(=O)Nc2ccc(F)c(F)c2)S(=O)(=O)c2c(C)noc2C)cc1 | 1.3 | 26.0 | 3.0 | 5.4 | 0.671 | 1.0 | . | . | . | .
O=C(NN=Cc1ccc(N2CCOCC2)cc1)C1CC1 | . | . | . | . | 0.71 | . | . | . | . | .
COc1cccc(NC(=O)CN2C(=O)NC(c3ccccc3)(c3ccccc3)C2=O)c1 | 0.3 | -93.5* | 4.4 | 0.2 | 0.689 | 13.6 | 8.3 | 93.4* | 10.0 | 96.6*
Cc1ccc(SCCNS(=O)(=O)c2ccc(F)cc2)cc1 | -1.9 | -93.9* | 3.5 | 4.5 | 0.713 | -1.4 | 27.1 | 93.6* | -141.2 | 94.6*
O=C(/C=C/c1ccc(F)cc1)NCCC1=CCCCC1 | 1.2 | -88.9* | 7.6 | 0.2 | 0.651 | 3.7 | ? | 97.1* | 25.3 | 98.4*
Cc1cc(=O)oc2cc(NC(=O)CN3C(=O)NC(C)(c4ccccc4)C3=O)ccc12 (configuration not stated) | -0.4 | -83.9* | 5.1 | 2.4 | 0.699 | -1.0 | 6.2 | 86.4* | -0.9 | 90.8*
